# Source: the supplement of paper PMC12636033
# ± gives the standard deviation of the averaged measurements. In all, about 33,000 sequences were measured (“E-score (rank enrichment, -0.5 to 0.5)”: median about -0.0068, highest 2% from about 0.24 on). For the sample, the highest values were picked, then their nearest neighbours and some sequences at random.
# Test system: muMax20 (Max(13-93) K31hArg/K57hArg, M65Nle)
# Assay: PBM 8-mer E-score (E-score (rank enrichment, -0.5 to 0.5)); higher = stronger preferential binding
# Method: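 Protein binding microarray (universal PBM chip covering all 10-mers in fixed probe flanks) with chemically synthesized human Max(13-93) bHLH-LZ analogs (not full-length Max) bearing noncanonical residues (hArg, Tha, Aib, Nle at 65) and aromatic Cys staples. Read-out per 8-mer (and its reverse complement): E-score (rank-based enrichment, -0.5 to 0.5) and Z-score of median probe intensity.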
row,Sequence,PBM 8-mer E-score
1,TAGGTTCA,-0.12 ± 0.087
2,AAGATAAT,0.239 ± 0.051
3,GATAATCA,0.311 ± 0.07
4,GAGTGGAA,-0.00431 ± 0.092
5,TGATATAA,0.211 ± 0.09
6,ACGGTTCA,-0.138 ± 0.047
7,AAGGCCGT,0.278 ± 0.095
8,AGCGTGGA,0.045 ± 0.011
9,ATGTATTC,0.107 ± 0.074
10,CTGAGTTA,-0.0809 ± 0.031
11,AACGTGGA,0.162 ± 0.015
12,CGATATTC,-0.032 ± 0.1
13,ATATGTGA,0.32 ± 0.08
14,ATAATACG,0.19 ± 0.015
15,ATAATACC,0.261 ± 0.049
16,CGGTACAC,-0.0567 ± 0.015
17,ACGTGGCT,0.249 ± 0.1
18,AGATGCAG,-0.0831 ± 0.013
19,AGCCCAAG,-0.08 ± 0.11
20,CATCCATC,0.0727 ± 0.029
21,CACGCGGG,0.154 ± 0.086
22,ATAAGGTC,0.218 ± 0.028
23,AAGCACGA,0.0985 ± 0.076
24,CTATACGA,-0.122 ± 0.029
25,AACGTGCA,0.225 ± 0.0061

row,Sequence,PBM 8-mer E-score
1,ACAATCAA,0.0227 ± 0.021
2,GTGTTGTA,0.164 ± 0.016
3,TCAAGGGA,-0.065 ± 0.048
4,ATCCCGCG,-0.0553 ± 0.1
5,AAAGCAGA,0.176 ± 0.01
6,GCCCACCA,-0.032 ± 0.095
7,GACATGGC,0.0454 ± 0.031
8,GATTGTAA,0.0589 ± 0.011
9,GAAGAGGC,-0.108 ± 0.083
10,ACCAGGTG,-0.184 ± 0.13
11,CGTCGGAG,-0.1482 ± 0.0013
12,ATAGCAAC,0.0478 ± 0.052
13,AGCAGTAT,0.109 ± 0.0063
14,GAGTAACA,0.164 ± 0.033
15,GGTATTTA,0.173 ± 0.045
16,CTATCACA,0.169 ± 0.029
17,AAATAATA,0.232 ± 0.013
18,AGTTCACC,-0.068 ± 0.0075
19,ACTCCAGA,-0.0288 ± 0.033
20,AGGGTTTC,-0.0163 ± 0.01
21,CAGAGCTA,-0.25 ± 0.013
22,AAATTGTA,0.282 ± 0.017
23,CGATGGAG,-0.153 ± 0.037
24,AAAAGGGT,0.017 ± 0.098
25,GTACAAAA,0.2859 ± 0.0025

row,Sequence,PBM 8-mer E-score
1,CAAGATAA,0.253 ± 0.064
2,AAGTGTCG,0.0406 ± 0.12
3,GATGTACC,0.0595 ± 0.065
4,AAACAAAC,0.154 ± 0.025
5,TGCTGGAA,-0.0216 ± 0.063
6,CTGCATTA,0.0657 ± 0.06
7,ACGCGTGG,0.183 ± 0.12
8,GAATATAA,0.264 ± 0.023
9,CATGGTCA,0.304 ± 0.047
10,ACGTGAAC,0.0624 ± 0.078
11,CGATGCAG,-0.0636 ± 0.022
12,AGCTAGAA,-0.0154 ± 0.041
13,ACATAGGC,0.126 ± 0.0047
14,AAACGTGT,0.169 ± 0.1
15,ATGATGTA,0.171 ± 0.12
16,ATAAGGAA,0.0142 ± 0.076
17,TAACTTGA,0.033 ± 0.066
18,AAATTATT,0.2538 ± 0.0012
19,CCCACCCC,0.258 ± 0.018
20,AACGCGGA,-0.13 ± 0.019
21,AGTTTATG,0.0668 ± 0.014
22,CTAATTAA,0.0707 ± 0.041
23,ATCATAAA,0.212 ± 0.046
24,ATAAATTG,0.157 ± 0.013
25,GTTTAATA,0.218 ± 0.022

row,Sequence,PBM 8-mer E-score
1,TAATATAA,0.232 ± 0.018
2,CAAAAGGC,0.0129 ± 0.021
3,AGTCGACT,0.176 ± 0.13
4,ATTTTGAA,0.253 ± 0.084
5,CATGCATG,0.3719 ± 0.0024
6,CTTCGCAC,0.163 ± 0.037
7,TCATCTCA,-0.000685 ± 0.13
8,CTACTTAA,0.09273 ± 0.00059
9,CTATTACA,0.171 ± 0.028
10,AAAGACGG,0.0825 ± 0.019
11,TACAAATA,0.313 ± 0.007
12,ACAAACGT,0.0903 ± 0.12
13,AAATATAA,0.218 ± 0.046
14,AATCACGC,0.196 ± 0.096
15,CACGTGAA,0.368 ± 0.099
16,CACTCGAG,-0.165 ± 0.12
17,AAAGGCCC,0.105 ± 0.034
18,AGTATATA,0.277 ± 0.12
19,CAATAACA,0.26 ± 0.066
20,ATAATAAT,0.205 ± 0.05
21,GACGTGAA,-0.111 ± 0.032
22,AGGAAGTG,-0.0996 ± 0.0079
23,AAAGATAA,0.2372 ± 0.001
24,ACATGTTC,0.1643 ± 0.00078
25,CACACGTA,0.125 ± 0.018

row,Sequence,PBM 8-mer E-score
1,GGAGAGCC,-0.211 ± 0.032
2,ATACCTCC,-0.0216 ± 0.038
3,CAAGTGGG,0.0751 ± 0.013
4,CCACCCCA,0.261 ± 0.066
5,TATTGTAA,0.242 ± 0.023
6,CCTGTGAC,-0.0438 ± 0.0042
7,AATGTGGG,0.142 ± 0.14
8,GGTTTGTA,-0.00997 ± 0.022
9,ATTAATTG,0.136 ± 0.075
10,CAGAACTC,-0.171 ± 0.057
11,CCTATATC,-0.0516 ± 0.071
12,ACATGATA,0.197 ± 0.045
13,AATATAAT,0.156 ± 0.065
14,CACACGCA,0.0877 ± 0.054
15,TCACGTAA,0.0827 ± 0.0065
16,CTATATAA,0.165 ± 0.12
17,CTCCCGAC,-0.0892 ± 0.047
18,GTAGTAGA,0.0328 ± 0.058
19,GTTAGAAC,-0.0507 ± 0.042
20,CAATACAC,0.194 ± 0.043
21,GCACCCCA,-0.0239 ± 0.0035
22,CTTTCAAC,0.0143 ± 0.071
23,TACAAAAA,0.285 ± 0.024
24,CGCGTGAG,0.122 ± 0.034
25,CGTACCCC,0.134 ± 0.012

row,Sequence,PBM 8-mer E-score
1,AAGCATGC,0.254 ± 0.074
2,GGTAGAAA,0.0368 ± 0.022
3,TGTAGTAA,0.258 ± 0.033
4,ATATAAAC,0.324 ± 0.045
5,AGAAACCC,0.0541 ± 0.034
6,AAGCAAAT,0.172 ± 0.025
7,CTACTATC,0.132 ± 0.0082
8,ACTTTCTA,0.237 ± 0.046
9,AGGATGCG,-0.118 ± 0.034
10,ACACGTCA,0.246 ± 0.006
11,AACGCGTA,0.0549 ± 0.11
12,AATATTCG,0.134 ± 0.0048
13,ACGTGGTC,0.213 ± 0.093
14,AGCGGTGA,-0.233 ± 0.0025
15,AAGCTGAC,-0.16 ± 0.059
16,AAGCACGG,-0.0498 ± 0.039
17,AAGATAAC,0.172 ± 0.07
18,ATGGCATG,0.0857 ± 0.18
19,AGTCCTAG,-0.0808 ± 0.069
20,ATTAATAC,0.266 ± 0.021
21,GGCCCTAA,0.0586 ± 0.04
22,ACATGCAG,0.032 ± 0.14
23,CAAACATG,0.229 ± 0.044
24,AAATAATT,0.242 ± 0.046
25,GCCACCCC,-0.0921 ± 0.047

row,Sequence,PBM 8-mer E-score
1,GTTGAACA,0.031 ± 0.035
2,AGCTTGGG,-0.0797 ± 0.022
3,CGTTACCA,0.124 ± 0.012
4,CCAATAAG,-0.0178 ± 0.017
5,GGTGGATA,-0.0515 ± 0.1
6,ATGACACG,0.238 ± 0.041
7,GACGTGCC,-0.0314 ± 0.077
8,AATATTGC,0.138 ± 0.076
9,AGCATGCA,0.284 ± 0.11
10,CCGTGTTA,0.103 ± 0.017
11,GCCATATA,0.0868 ± 0.0087
12,ACAATAAG,0.21 ± 0.021
13,CATAAACA,0.252 ± 0.053
14,GAACCCAA,-0.136 ± 0.086
15,CATAAATC,0.0804 ± 0.0035
16,ACTATGTG,0.109 ± 0.069
17,GAATACAC,0.123 ± 0.014
18,AATAAAAG,0.281 ± 0.011
19,CCTAATTA,0.0515 ± 0.15
20,GGAAAAAA,0.136 ± 0.12
21,GAGCCAAC,-0.0474 ± 0.026
22,CTTTTGTA,0.151 ± 0.01
23,AATAAATC,0.0155 ± 0.081
24,ATTCATTC,0.287 ± 0.035
